# PubChem BioAssay AID686978 (National Center for Advancing Translational Sciences (NCATS), 2013)
# Hit rate of the full screen: of about 420,000 compounds, about 64,000 (15%) were called active. Inconclusive results (about 27%) are left out. The call rests on the fitted dose curve; in most records, active means well fitted inhibition curve with a large enough effect; inconclusive means small, poorly fitted or top-dose-only effect; inactive means flat fitted curve, though single readings scatter. The list is a sample of the results.
# Assay: qHTS for Inhibitors of human tyrosyl-DNA phosphodiesterase 1 (TDP1): qHTS in cells in absence of CPT; further: nearly all actives have a fitted effect of over 55% in size
# Details: DT40 Tdp1-/- hTDP1 cells, no CPT, ATP luminescence, 48 h; activity change, negative = growth inhibition: at 46.2 µM (top of the series)
# Procedure, shortened: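 Seeded 400 DT40-hTDP1 cells/well (vehicle DMSO, no 20 nM CPT); pinned compounds; ≥48 hr at 37 °C; CellTiter-Glo luminescence as viability measure.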
# On the % scale 0 is the no-effect control and ±100 the full control effect; potency means the concentration at half of the fitted maximal effect.
SMILES,"activity change, negative = growth inhibition",Potency
COc1cccc(C(=O)NNC(=O)c2cccc(F)c2)c1,-17% (inactive),–
COc1ccc(OC)c(Cc2nnc(CCC(=O)NC3CCCC3)o2)c1,3.2% (inactive),–
COC(=O)C1=C(C)NC(=O)NC1/C=C/c1ccccc1 (centres undefined),1.29% (inactive),–
CCNC(=O)C1(C)CCCN(C(=O)c2c(C)noc2C)C1 (centres undefined),-13.2% (inactive),–
CSc1ncc(Sc2ccccc2)c(C(=O)O)n1,2.57% (inactive),–
COc1ccc(N2CCN(C(=O)Cn3cnc4sc(C)c(S(=O)(=O)N5CCOCC5)c4c3=O)CC2)cc1,–,18.4 µM (active)
CC(Oc1ccccc1[N+](=O)[O-])C(=O)N/N=C/c1ccoc1 (centres undefined),11.1% (inactive),–
CC(Sc1nc2c([nH]c3ccccc32)c(=O)n1C)c1ccccc1 (centres undefined),–,18.4 µM (active)
Cc1ccc(C)c(N2CCN(S(=O)(=O)c3ccc4c(c3)oc(=O)n4C)CC2)c1,-8.78% (inactive),–
CCN(CC(=O)NC(C)C)C(=O)CCNC(=O)c1ccc(Cl)cc1,-22.4% (inactive),–
CC(C)(C)n1nnnc1C(c1ccc2ncccc2c1)N1CCSCC1 (centres undefined),-4.42% (inactive),–
CC1Cc2ccccc2N1S(=O)(=O)c1cccc(C(=O)OCC(=O)N2CCOCC2)c1 (centres undefined),-27.9% (inactive),–
Cc1ccc(/C=N/NC(=O)C(NC(=O)c2ccccc2)c2n[nH]c(=O)c3ccccc23)cc1 (centres undefined),-9.86% (inactive),–
O=S(=O)(/C=C/c1ccccc1)NCCc1ccccn1,1.82% (inactive),–
Cc1nc2ccccc2n1CC(=O)N/N=C/c1cccnc1,21.9% (inactive),–
CSc1ccc(CN2CCC2(C)C(=O)NCc2ccccc2Br)cc1 (centres undefined),–,23.1 µM (active)
O=C(CCSCCc1ccccn1)Nc1nccs1,-24.1% (inactive),–
C[C@@H]1CC[C@]2(O[C@@H](CCO)C[C@H](O)[C@H]2O)O1,5.06% (inactive),–
CC(NC(=O)CCc1cn(Cc2ccccc2Cl)c2ccccc12)c1ccccc1 (centres undefined),–,23.1 µM (active)
O=C(NCCCNCc1ccccc1)c1ccc(/C=N/O)nc1,3.22% (inactive),–
Cc1ccccc1S(=O)(=O)NC(=O)C1(C)CCN1C(=O)C1(c2ccc(Cl)cc2)CC1 (centres undefined),-13.5% (inactive),–
O=C(Cn1nnc(-c2ccccc2)n1)NCc1ccc2c(c1)OCO2,-21.4% (inactive),–
Cc1cccc(NC(=O)CSc2nnc(CCNC(=O)OC(C)(C)C)o2)c1C,-2.72% (inactive),–
O=C(CCCOc1ccc(Cl)cc1Cl)NNC(=O)C1CCC1,-1.44% (inactive),–
O=C(O)c1ccc(CSc2nc3cccnc3n2Cc2cccc(F)c2)cc1,-18.6% (inactive),–
COC(=O)c1ccc(Nc2ncnc3sccc23)cc1,-1.98% (inactive),–

SMILES,"activity change, negative = growth inhibition",Potency
COC(=O)c1onc(-c2c(OC)cc(OC)cc2OC)c1C(=O)OC,-7.15% (inactive),–
O=C(CSc1nnc2scc(-c3ccc(F)cc3)n12)NCc1ccco1,-2.24% (inactive),–
COc1ccc(Cc2nc3ccc(C(=O)NCc4ccccc4C)cc3o2)cc1,–,8.2 µM (active)
COc1ccc(C(=O)NNC(=S)NC(=O)c2ccccc2[N+](=O)[O-])cc1,–,23.1 µM (active)
CC1CCCCN1CC(=O)NCc1ccc2c(c1)OCO2 (centres undefined),-10.4% (inactive),–
COc1cccc(OCc2cc(C(=O)N3CCN(C(=O)c4ccco4)CC3)no2)c1,-24.7% (inactive),–
COc1ccc(-n2ncc3c(SCC(=O)NNC(C)=O)ncnc32)cc1,-27.9% (inactive),–
O=C(COc1ccc(/C=N/NC(=O)c2ccc(O)cc2)cc1)Nc1ccc([N+](=O)[O-])cc1,-17.6% (inactive),–
CCCC(=O)Nc1cccc(NC(=S)NC(=O)C(C)Oc2ccc(Cl)cc2Cl)c1 (centres undefined),-24.7% (inactive),–
CCOC(=O)c1cc2n(c1C)-c1ccccc1C2=O,-5.29% (inactive),–
Cc1ccc(-c2nc(-c3cccnc3)sc2CC(=O)Nc2ccc(C)c(Cl)c2)cc1,–,23.1 µM (active)
O=C(O)c1ccc(COCC(F)(F)F)cc1,-5.35% (inactive),–
O=C(NCc1ccccn1)Nc1ccc(F)cc1,3.3% (inactive),–
CSCCC(NC(=O)COc1ccccc1)C(=O)N1CCN(c2cccc(C(F)(F)F)c2)CC1 (centres undefined),–,13 µM (active)
COc1ccc(CN2C3CCCC2CC(NC(=O)c2cccc(F)c2)C3)cc1 (centres undefined),-4.72% (inactive),–
Cc1ccc(CNC(=O)COC(=O)C2CCC2)cc1,2.95% (inactive),–
O=C(Cn1nc(CNc2ccc(Cl)cc2)[n+]2c1CCCCC2)c1ccc(Cl)cc1,–,23.1 µM (active)
Cc1[nH]c(C)c(S(=O)(=O)N2CCN(c3cccc(C(F)(F)F)c3)CC2)c1C(=O)N1CCCCC1,–,10.3 µM (active)
Cc1c(NC(=O)c2c([N+](=O)[O-])cnn2C)c(=O)n(-c2ccccc2)n1C,5.36% (inactive),–
CCOC(=O)c1sc2nc(C)[nH]c(=O)c2c1C,-15.4% (inactive),–
COc1ccc(OCC(=O)NNC(=O)C2CCC2)cc1,-5.78% (inactive),–
Cc1ccc(NC(=O)NCC(c2cccnc2)N2CCOCC2)cc1 (centres undefined),6.95% (inactive),–
CC(C)NC(=O)c1ccccc1S(=O)c1ccccc1C#N (centres undefined),-23.9% (inactive),–
Cc1ccc(C(=O)NC(=S)Nc2ccc3[nH]c(=O)[nH]c3c2)cc1C,3.34% (inactive),–
O=C(CCc1cn(Cc2ccc(F)cc2)c2ccccc12)NC1CCCCC1,-9.81% (inactive),–
Cc1ccc(NC(=S)NC(NC(=O)Cc2cccc3ccccc23)C(Cl)(Cl)Cl)cc1 (centres undefined),-8.05% (inactive),–

SMILES,"activity change, negative = growth inhibition",Potency
COc1ccc(C(=O)N2CCC[C@@]3(CCN(C(=O)NC(C)C)C3)C2)cc1,-2.74% (inactive),–
CCOc1ccc2[nH]c3nc(SCC(=O)NC4CCCC4)nnc3c2c1,–,6.51 µM (active)
Cc1ccc(NC(=O)c2nc(S(=O)(=O)Cc3cccc(C)c3)ncc2Cl)cc1,–,0.651 µM (active)
CCN1CCN(CC(=O)c2cc(OC)c(OC)c(OC)c2)CC1,-11.6% (inactive),–
COc1ccc(N2CC(NS(=O)(=O)c3ccc4ccccc4c3)CC2=O)cc1 (centres undefined),–,23.1 µM (active)
CCCN(c1ccc(C(C)C)cc1)S(=O)(=O)c1c(C)[nH]c(=O)[nH]c1=O,-9.18% (inactive),–
O=C1c2ccccc2C(c2nc3ccccc3[nH]2)N1c1ccccc1 (centres undefined),8.04% (inactive),–
CC1=C(C(=O)Nc2ccc(Cl)cc2)C(c2ccco2)NC(=O)N1 (centres undefined),-5.62% (inactive),–
CCOC(=O)[C@]12CCCC=C1N(Cc1cccc3ccccc13)C(=O)[C@H](CC(=O)NCC13CC4CC(CC(C4)C1)C3)C2,–,23.1 µM (active)
CC(Oc1ccc(Cl)cc1Cl)C(=O)/C=C/N(C)C (centres undefined),-5.7% (inactive),–
Cc1cccc(NC(c2cccc(F)c2)c2ccc3ccc(C)nc3c2O)n1 (centres undefined),–,5.8 µM (active)
CC(C)CCOc1ccc(C(=O)C[N+]2(C)CCOCC2)cc1,–,18.4 µM (active)
Cn1c(=O)c2cc(S(=O)(=O)NCCC(=O)Nc3ccc(F)cc3F)ccc2n(C)c1=O,-27.1% (inactive),–
CNS(=O)(=O)c1ccc(NC(=O)Nc2ccc3c(c2)OCO3)cc1,-12% (inactive),–
COc1ccc(C/C(C)=N/NC(=O)c2ccncc2)cc1,10.6% (inactive),–
CNS(=O)(=O)c1cccc(C(=O)NCC2CCCCC2)c1,20% (inactive),–
CC1=C(N2CCN(c3ncccn3)CC2)CCC1=O,9.41% (inactive),–
CC1(C(=O)NCc2cccc3ccccc23)CCN1Cc1ccc(-c2ccccc2)o1 (centres undefined),–,13 µM (active)
Cc1cc(C)c(NC(=S)N2CCCC2C(=O)O)c(C)c1 (centres undefined),-5.64% (inactive),–
CN(C)C=NC(=O)c1cccn1-c1ncc(C(F)(F)F)cc1Cl,-0.565% (inactive),–
CC1CN(Cc2ccco2)C(=S)N(c2ccccc2)C1=O (centres undefined),-2.45% (inactive),–
COc1ccc(/C=N/Nc2nc(-c3ccc(C)cc3)c(C#N)c(=O)[nH]2)cc1,-13.2% (inactive),–
COc1ccc(NC(=S)Nc2ccc(S(N)(=O)=O)cc2)c(C)c1,-13.9% (inactive),–
COc1ccccc1NC(=O)C1CCCN1S(=O)(=O)c1ccc(Cl)cc1 (centres undefined),–,16.4 µM (active)
Cc1nc(N=C(N)N)nc2c(C)cccc12,–,20.6 µM (active)
CCc1ccc(OCC(O)CN2CCN(CCO)CC2)cc1 (centres undefined),5.07% (inactive),–

SMILES,"activity change, negative = growth inhibition",Potency
O=C(Nc1ccnn1C1CCN(Cc2cccc(OCCO)c2)CC1)C1CCCC1,0.788% (inactive),–
COc1ccc(CNC2CCCCC2)cc1,-10.9% (inactive),–
O=P(O)(CP(=O)(c1ccccc1)c1ccccc1)c1ccccc1,5.73% (inactive),–
O=C(CN1CCCCCC1)NCCN1C(=O)S/C(=C\c2ccccc2Cl)C1=O,-24% (inactive),–
CC(=O)c1cccc(-n2nnnc2SCC(=O)NNC(=O)C2CCCCC2)c1,5.14% (inactive),–
COc1cccc(CNc2nc(NCc3ccccc3OC)nc3ccsc23)c1,–,9.2 µM (active)
O=C(Nn1c(-c2ccc(Cl)cc2)nc2ccccc2c1=O)c1cccnc1Cl,2.46% (inactive),–
Cc1ccc(C(=O)NCCc2nnc(SCC(=O)Nc3cccc(C(=O)O)c3)n2C)cc1,14.4% (inactive),–
Nc1nnc2c(C(F)(F)F)nc3ccccc3n12,-21.9% (inactive),–
CC(=O)c1cc(C#N)c(N2CCCCC2)nc1C,-19.2% (inactive),–
O=C(COC(=O)c1ccc(Br)o1)NC12CC3CC(CC(C3)C1)C2,-6.16% (inactive),–
CCCCCCCC(=O)OC(CN1CCCCCC1)CN1CCCC1=O (centres undefined),-24.6% (inactive),–
COc1ccc(NC(=O)CCCC(=O)c2ccccc2)cc1,-6.59% (inactive),–
COc1ccccc1NC(=O)CCSc1nnc(-c2ccc(O)cc2)o1,-19.5% (inactive),–
CCCCS(=O)(=O)c1oc(-c2cccs2)nc1S(=O)(=O)c1ccccc1,–,1.16 µM (active)
N#Cc1cccc(NC(=O)CCC2CCCC2)c1,-19.6% (inactive),–
CC(=O)N/C(=C/c1ccc(Cl)cc1)C(=O)NCCc1c[nH]c2ccccc12,-27.7% (inactive),–
Cc1cccc(NC(=O)Cc2ccc(Br)cc2)n1,1.59% (inactive),–
O=C(CCC1CCCC1)N=C1SC2CS(=O)(=O)CC2N1Cc1ccccc1 (centres undefined),1.24% (inactive),–
O=C(NCc1ccco1)/C(=C/c1ccco1)NC(=O)c1ccccc1,-12.2% (inactive),–
OC(CNCC1CCCO1)Cn1c2ccc(Br)cc2c2cc(Br)ccc21 (centres undefined),–,18.4 µM (active)
O=C(NCc1ccc(F)cc1)C(c1ccccc1)N(C(=O)c1csnn1)C1CC1 (centres undefined),-5.76% (inactive),–
O=C(NCc1cc(F)cc(C(F)(F)F)c1)C1CCC(=O)N(C2CCCC2)C1 (centres undefined),14% (inactive),–
C#CCOCCOCCOCCNc1nc(N2CCN(C(=O)Cn3cc(CCO)nn3)CC2)nc(N2CCN(C(=O)[C@H](CCCCN)n3cc(CCCC)nn3)CC2)n1,-0.177% (inactive),–
COc1ccc(CNC(=O)COC(=O)c2sccc2C)cc1OC,-4.33% (inactive),–
CCc1ccccc1NC(=O)c1ccc2c(c1)CCN2S(C)(=O)=O,-7.89% (inactive),–
